Measurements: PubChem BioAssay
For some assays here: Results with a measured potency or affinity are listed apart. The source made the active and inactive calls.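 How the source made its calls, unless noted: active means compound raising the membrane signal above positive-control mean plus 3 SD in both repeats, and a primary screen hit; inactive means the rest.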

Experiments:
[1] = system: TRPC4 beta (transient receptor potential cation channel C4), mouse; assay: activators of mouse TRPC4 channel, confirmation, cell-based, Fluo4 calcium, HEK293 TRPC4beta/mu-opioid, duplicates, 10 µM (AID 2426;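 active means fluorescence ratio normalized to control raised more than 50% in primary screen plus both repeat runs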); conditions: Fluo4 calcium fluorescence, at 10 µM; hits give high values
[2] = system: transient receptor potential cation channel C4 beta (TRPC4), mouse; assay: activators of mouse TRPC4 channel, confirmation, cell-based, second round, Fluo4, HEK293 TRPC4beta/mu-opioid, 1 µM (AID 2461;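 active means primary screen active and over 50% activation in each of two duplicate runs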); conditions: Fluo4 calcium fluorescence, at 1 µM; hits give high values
[3] = system: TRPC4 (transient receptor potential cation channel C4 beta), mouse; assay: positive allosteric modulators of mouse TRPC4, confirmation, cell-based, second round, Fluo-4, HEK293 TRPC4beta/mu-opioid, 1 µM (AID 2554;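 active means primary screen hit whose fluorescence ratio, in both repeats, exceeds the weak agonist control mean by 3 SD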); conditions: DAMGO EC20, Fluo-4 calcium flux, at 1 µM; hits give high values
[4] = system: TRPC4 beta (transient receptor potential cation channel C4), mouse; assay: positive allosteric modulators of mouse TRPC4, confirmation, cell-based, Fluo-4, HEK293 TRPC4beta/mu-opioid (AID 2555;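 active means primary screen hit whose calcium fluorescence ratio, in both repeats, exceeds the weak agonist control mean by 3 SD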); conditions: DAMGO EC20, Fluo-4 calcium flux, at 10 µM; hits give high values
[5] = biological target: Short transient receptor potential channel 4 (Mus musculus) (UniProt Q9QUQ5); assay: inhibitors of mouse TRPC4 channel, confirmation, cell-based, Fluo4, HEK293 TRPC4beta/mu-opioid (AID 2636;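 active means calcium signal cut by more than 3 SD below the full-agonist control yet still positive, in both repeats and the earlier primary screen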); conditions: DAMGO, Fluo4 calcium flux, at 10 µM; hits give high values
[6] = biological target: Short transient receptor potential channel 4 (Mus musculus) (UniProt Q9QUQ5); assay: inhibitors of mouse TRPC4 channel, confirmation, cell-based, second round, Fluo4, HEK293 TRPC4beta/mu-opioid, 1 µM (AID 2637;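 active means calcium signal ratio cut to more than 3 SD under the fully stimulated control mean yet still positive, in both repeats and the primary screen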;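 on inhibition: percent of integrated ratio relative to wells lacking test compound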); conditions: Fluo4 calcium flux, DAMGO, at 1 µM; hits give high values
[7] = biological target: Short transient receptor potential channel 4 (Mus musculus) (UniProt Q9QUQ5); assay: mouse TRPC4 channel activators, dose response, cell-based, HEK293 TRPC4/mu-opioid, Fluo-4 calcium (AID 434937;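 active means primary screen activator hit with a dose response curve and TRPC4 channel activation at any tested dose; inactive means no activation, no dose response, or not a primary hit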)
[8] = biological target: Short transient receptor potential channel 4 (Mus musculus) (UniProt Q9QUQ5); assay: TRPC4 positive allosteric modulators, dose response, cell-based, HEK293 TRPC4/mu-opioid, Fluo-4 calcium, EC20 DAMGO (AID 434941;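 active means earlier screen potentiator hit that boosts the TRPC4 ion channel at some dose, with a dose response; inactive means no potentiation, no dose response, or not a prior hit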;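 further: calcium entry triggered by an EC20 dose of DAMGO at the co-expressed mu-opioid receptor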)
[9] = biological target: Short transient receptor potential channel 6 (Mus musculus) (UniProt Q61143); assay: inhibition of mouse TRPC6 channel, confirmation, selectivity assay for TRPC4 inhibitor project, cell-based, HEK293, membrane potential dye, duplicate (AID 434948;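 active means active in primary screen and both duplicates, each dropping signal beyond three positive-control SD with fluorescence still positive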); conditions: HEK293 TRPC6, membrane potential dye fluorescence, at 10 µM, stimulated with maximal-effect acetylcholine; hits give high values
[10] = biological target: Short transient receptor potential channel 6 (Mus musculus) (UniProt Q61143); assay: activation of mouse TRPC6 channel, confirmation, selectivity assay for TRPC4 activator project, cell-based, HEK293, membrane potential dye, duplicate (AID 434950;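 active means membrane potential signal rise above negative control mean plus 3 SD in both duplicates, also active in the earlier TRPC4 screen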); conditions: HEK293 TRPC6, membrane potential fluorescence, at 10 µM; hits give high values
[11] = biological target: Short transient receptor potential channel 6 (Mus musculus) (UniProt Q61143); assay: TRPC6 potentiation by TRPC4 potentiator hits, confirmation, selectivity assay for TRPC4 potentiator project, HEK293 cells, membrane potential dye, duplicate (AID 434952); conditions: HEK293 TRPC6, membrane potential dye fluorescence, at 10 µM, maximal acetylcholine added after compound; hits give high values
[12] = biological target: Short transient receptor potential channel 4 (Mus musculus) (UniProt Q9QUQ5); assay: calcium flux activators in TRPC4/5HT1a cells, counter-screen for TRPC4 activator project, cell-based, second counter screen, HEK293 TRPC4/5HT1a, Fluo-4 (AID 434977;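 active means calcium signal rise above buffer-control mean plus 5 SD in both duplicates, and also a hit in the primary screen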); conditions: Fluo-4 calcium flux, at 10 µM; hits give high values
[13] = calcium flux inhibitors in TRPC4/5HT1a cells, confirmation, counter-screen for TRPC4 inhibitor project, cell-based, second counter screen, HEK293 TRPC4/5HT1a, Fluo-4 (AID 434978;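 active means primary screen active whose calcium signal fell more than 3 SD beyond the full-serotonin control mean in both duplicate plates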;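 on outcome: serotonin given first at submaximal then at maximal dose after compound preincubation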); conditions: Fluo-4 calcium flux, at 10 µM, serotonin added to trigger calcium flux; hits give high values
[14] = system: TRPC4 (mouse), co-expressed with 5HT1a in HEK293; assay: calcium flux potentiators in TRPC4/5HT1a cells, confirmation, counter-screen for TRPC4 potentiator project, cell-based, second counter screen, HEK293 TRPC4/5HT1a, Fluo-4 (AID 434979;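 active means signal rise over 3 SD above mean of control wells given weak agonist, in both repeats and first screen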); conditions: Fluo-4 calcium flux, at 10 µM, serotonin added at its EC20 dose; hits give high values
[15] = calcium flux activation in mu-opioid HEK293 cells, confirmation, counter-screen for TRPC4 activator project, cell-based, HEK293 mu-opioid receptor line (AID 449723;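 active means hit in primary screen, with calcium signal over 5 SD above buffer well mean in both duplicates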;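 further: counter screen cells carry the mu-opioid receptor alone and lack TRPC4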); conditions: Fluo-4 calcium fluorescence, at 10 µM; hits give high values
[16] = calcium flux enhancement in mu-opioid HEK293 cells, confirmation, counter-screen for TRPC4 allosteric potentiator project, cell-based, HEK293 mu-opioid receptor line (AID 449724;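 active means calcium signal rise more than 3 SD above the low-dose agonist control mean, in both duplicate plates and the primary screen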); conditions: Fluo-4 calcium flux, at 10 µM, compound added before EC20 DAMGO stimulus; hits give high values

Chain of Short transient receptor potential channel 4 (Mus musculus) (Q9QUQ5 whole entry, looked up): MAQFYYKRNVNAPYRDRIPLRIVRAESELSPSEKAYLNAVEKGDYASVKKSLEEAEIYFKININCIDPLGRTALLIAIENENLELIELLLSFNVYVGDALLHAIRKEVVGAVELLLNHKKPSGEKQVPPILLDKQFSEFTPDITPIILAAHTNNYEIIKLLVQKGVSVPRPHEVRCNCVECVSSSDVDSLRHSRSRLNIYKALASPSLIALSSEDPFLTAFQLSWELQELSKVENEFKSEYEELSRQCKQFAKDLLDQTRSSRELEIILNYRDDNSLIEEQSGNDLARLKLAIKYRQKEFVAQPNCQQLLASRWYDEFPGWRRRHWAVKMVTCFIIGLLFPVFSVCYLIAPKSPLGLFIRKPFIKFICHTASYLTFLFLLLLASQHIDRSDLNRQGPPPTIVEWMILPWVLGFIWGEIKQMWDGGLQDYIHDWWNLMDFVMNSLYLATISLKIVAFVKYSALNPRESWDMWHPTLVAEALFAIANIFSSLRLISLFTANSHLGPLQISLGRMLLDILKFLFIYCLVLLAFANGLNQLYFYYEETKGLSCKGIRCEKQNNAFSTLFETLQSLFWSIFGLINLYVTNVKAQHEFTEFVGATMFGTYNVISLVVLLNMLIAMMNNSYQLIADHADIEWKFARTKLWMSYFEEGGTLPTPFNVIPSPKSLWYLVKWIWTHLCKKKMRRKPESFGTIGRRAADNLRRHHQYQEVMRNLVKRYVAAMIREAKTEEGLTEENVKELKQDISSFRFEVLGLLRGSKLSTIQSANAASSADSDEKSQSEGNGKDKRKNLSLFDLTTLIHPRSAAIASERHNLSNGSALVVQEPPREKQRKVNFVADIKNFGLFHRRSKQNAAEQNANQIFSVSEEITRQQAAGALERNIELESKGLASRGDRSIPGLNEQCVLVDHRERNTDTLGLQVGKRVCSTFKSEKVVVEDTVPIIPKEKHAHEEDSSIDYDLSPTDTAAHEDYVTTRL
Chain of Short transient receptor potential channel 6 (Mus musculus) (Q61143 whole entry, looked up): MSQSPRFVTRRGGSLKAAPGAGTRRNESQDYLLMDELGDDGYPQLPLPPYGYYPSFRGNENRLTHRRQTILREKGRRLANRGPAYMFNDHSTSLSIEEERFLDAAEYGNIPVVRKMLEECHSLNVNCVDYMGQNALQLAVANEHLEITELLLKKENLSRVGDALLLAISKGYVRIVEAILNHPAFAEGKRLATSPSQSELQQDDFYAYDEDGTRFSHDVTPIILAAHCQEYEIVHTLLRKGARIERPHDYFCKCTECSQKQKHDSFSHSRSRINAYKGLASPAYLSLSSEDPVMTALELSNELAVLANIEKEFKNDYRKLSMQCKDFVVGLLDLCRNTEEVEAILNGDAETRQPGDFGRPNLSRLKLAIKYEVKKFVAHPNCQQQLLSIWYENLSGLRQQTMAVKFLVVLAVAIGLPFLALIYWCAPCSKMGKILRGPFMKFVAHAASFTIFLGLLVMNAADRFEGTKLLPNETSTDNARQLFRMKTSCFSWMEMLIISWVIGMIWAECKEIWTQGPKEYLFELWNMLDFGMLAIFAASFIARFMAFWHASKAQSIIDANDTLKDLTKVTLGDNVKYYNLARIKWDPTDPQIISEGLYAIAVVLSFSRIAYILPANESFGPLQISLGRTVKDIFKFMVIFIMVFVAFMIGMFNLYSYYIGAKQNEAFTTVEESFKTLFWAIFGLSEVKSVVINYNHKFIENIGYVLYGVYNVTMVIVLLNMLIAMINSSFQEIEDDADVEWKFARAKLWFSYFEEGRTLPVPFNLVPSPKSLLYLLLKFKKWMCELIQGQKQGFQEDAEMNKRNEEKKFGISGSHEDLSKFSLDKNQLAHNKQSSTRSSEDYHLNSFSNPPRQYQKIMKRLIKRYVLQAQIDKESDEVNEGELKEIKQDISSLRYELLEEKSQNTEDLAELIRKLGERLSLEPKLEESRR

Structure (SMILES) | outcome [1] | outcome [2] | outcome [3] | outcome [4] | inhibition [5] | outcome [6] | outcome [7] | outcome [8] | outcome [9] | outcome [10] | outcome [11] | outcome [12] | outcome [13] | outcome [14] | outcome [15] | outcome [16] | inhibition [13] | inhibition [9] | inhibition [6]
COc1cccc(C(CNC(=O)C(c2ccccc2)c2ccccc2)N(C)C)c1 (stereo not drawn) | inactive | inactive | inactive | inactive | 89% (active) | inactive | inactive | inactive | inactive | inactive | inactive | inactive | inactive | inactive | inactive | inactive |  |  | 
Cc1ccc(Sc2ccc(CO)cc2[N+](=O)[O-])cc1 | inactive | inactive | inactive | inactive | 98% (active) | inactive | inactive | inactive | inactive | inactive | inactive | inactive |  | inactive | inactive | inactive | 7.78% (active) |  | 
CCCn1c(=N)n(CC(=O)C(C)(C)C)c2ccccc21 | inactive | inactive | inactive | inactive | 92% (active) | inactive | inactive | inactive | inactive | inactive | inactive | inactive |  | inactive | inactive | inactive | 42.4% (active) |  | 
CCOc1cc(/C=C2\C(=N)N3N=CSC3=NC2=O)ccc1OS(=O)(=O)c1ccccc1 | inactive | inactive | inactive | inactive | 96% (active) | inactive | inactive | inactive | inactive | inactive | inactive | inactive |  | inactive | inactive | inactive | 16.2% (active) |  | 
CCCCC(CC)C(=O)Nc1ncc([N+](=O)[O-])s1 (stereo not drawn) | inactive | inactive | inactive | inactive | 81% (active) | inactive | inactive | inactive |  | inactive | inactive | inactive |  | inactive | inactive | inactive | 27.7% (active) | 33.5% (active) | 
Cc1nn(-c2nc3ccccc3n2Cc2ccccc2)c2c1C(=O)CC(C)(C)C2 | inactive | inactive | inactive | inactive | 72% (active) | inactive | inactive | inactive | inactive | inactive | inactive | inactive |  | inactive | inactive | inactive | 13.5% (active) |  | 
Cc1ccc(C(CNS(=O)(=O)c2ccc([N+](=O)[O-])cc2)N2CCN(C)CC2)cc1 (stereo not drawn) | inactive | inactive | inactive | inactive | 54% (active) |  | inactive | inactive | inactive | inactive | inactive | inactive | inactive | inactive | inactive | inactive |  |  | 63% (active)
Cc1nn(C(=O)c2cccnc2)c(C)c1Sc1ccccc1 | inactive | inactive | inactive | inactive | 92% (active) | inactive | inactive | inactive | inactive | inactive | inactive | inactive |  | inactive | inactive | inactive | 16.5% (active) |  | 
